From PubChem BioAssay
Hits are enriched below; roughly 12% of the tested compounds scored in any of these assays.
L3MBTL1 inh – L3MBTL1 (human) inhibition; Q9Y468; AlphaScreen L3MBTL1–H3K9me1 peptide binding; Potency, µM (series often up to 57.1 µM), for the others: at the top dose activity, negative = inhibition, usual class: inhibitors; hit rate 0.66% among 230,000; also: % is scaled to controls: 0 for no effect and ±100 for the full control effect; nearly all actives have a fitted effect of over 60% in size
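Displacement of a biotinylated histone H3(1-15) peptide monomethylated at Lys9 (75 nM) from L3MBTL1 (50 nM) was measured by AlphaScreen after a 30 min room-temperature compound incubation; cefsulodin titration served as intraplate control.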
JMJD2A Tudor – JMJD2A Tudor domain (human) inhibition. Potency, µM (highest dose often 114 µM), inactives show top-dose activity change, negative = inhibition, actives largely listed as inhibitors. hit rate 4.4% among 390,000. O75164. AID 504339. AlphaScreen JMJD2A-Tudor / H3K4me3 peptide binding; also: % is scaled to controls: 0 for no effect and ±100 for the full control effect; nearly all actives have a fitted effect of over 50% in size
Sfp PPTase inh – Sfp phosphopantetheinyl transferase inhibition; hit rate 3.5% among 310,000; Potency, µM, without a hit: largest response in the series, negative = inhibition, usual class: inhibitors; Q9F4F7; Biochemical Sfp PPTase activity, qHTS;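 also: the enzyme is Sfp with the accession as filed and its product quenches rhodamine fluorescence; 0% = enzyme reaction without inhibitor and -100% = no enzyme wells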
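Sfp 15 nM + cpd, 15 min RT; start w/ rhodamine-CoA 5 uM, BHQ-2-YbbR 12.5 uM (final); 50 mM Hepes pH 7.6, 10 mM MgCl2, 0.01% NP-40, 0.01% BSA; read 525/598 nm at 0 and 30 min.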
G9a block – blocks human histone lysine methyltransferase G9a. G9a H3K9 monomethylation, AlphaScreen, 2 h. Potency, µM (highest dose often 102 µM), for inactives: at the highest dose activity, negative = inhibition, most hits filed as inhibitors. hit rate 8.8% among 350,000. AID 504332; also: % is scaled to controls: 0 for no effect and ±100 for the full control effect; nearly all actives have a fitted effect of over 75% in size
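Step 1: enzyme (final 20 nM) with compound, 15 min RT. Step 2: substrate peptide 500 nM and SAM 20 uM, 2 h RT. Step 3: anti-H3K9me1 antibody and AlphaScreen beads, 10 min, then plate read.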
HP1b chromo inh – inhibitors of HP1-beta chromodomain binding to methylated histone tails; P83916; AlphaScreen HP1-beta / biotin-H3K9me3 peptide binding; Potency, µM (titrated, usually from 114 µM), for inactives: at the top dose activity change, negative = inhibition, hits mostly inhibitors; hit rate 0.56% among 390,000; also: nearly all actives have a fitted effect of over 70% in size
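HP1-beta protein (50 nM final) preincubated 30 min at room temperature with biotinylated H3(1-18)K9me3 peptide (50 nM) in PBS pH 7.4, 0.01% Tween-20, then compound added for 30 min. AlphaScreen streptavidin donor/nickel chelate acceptor beads (10 ug/mL final), 30 min dark, luminescence read.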
BAZ2B block – blocks human BAZ2B | Q9UIF8 | AlphaScreen BAZ2B-H3K14Ac peptide displacement | Potency, µM (doses to about 114 µM), for the others: at the highest dose activity change, negative = inhibition, most hits filed as inhibitors | hit rate 4.4% among 360,000 | AID 504333; also: % is scaled to controls: 0 for no effect and ±100 for the full control effect; nearly all actives have a fitted effect of over 60% in size
Target sequence (Q9UIF8 whole entry, looked up): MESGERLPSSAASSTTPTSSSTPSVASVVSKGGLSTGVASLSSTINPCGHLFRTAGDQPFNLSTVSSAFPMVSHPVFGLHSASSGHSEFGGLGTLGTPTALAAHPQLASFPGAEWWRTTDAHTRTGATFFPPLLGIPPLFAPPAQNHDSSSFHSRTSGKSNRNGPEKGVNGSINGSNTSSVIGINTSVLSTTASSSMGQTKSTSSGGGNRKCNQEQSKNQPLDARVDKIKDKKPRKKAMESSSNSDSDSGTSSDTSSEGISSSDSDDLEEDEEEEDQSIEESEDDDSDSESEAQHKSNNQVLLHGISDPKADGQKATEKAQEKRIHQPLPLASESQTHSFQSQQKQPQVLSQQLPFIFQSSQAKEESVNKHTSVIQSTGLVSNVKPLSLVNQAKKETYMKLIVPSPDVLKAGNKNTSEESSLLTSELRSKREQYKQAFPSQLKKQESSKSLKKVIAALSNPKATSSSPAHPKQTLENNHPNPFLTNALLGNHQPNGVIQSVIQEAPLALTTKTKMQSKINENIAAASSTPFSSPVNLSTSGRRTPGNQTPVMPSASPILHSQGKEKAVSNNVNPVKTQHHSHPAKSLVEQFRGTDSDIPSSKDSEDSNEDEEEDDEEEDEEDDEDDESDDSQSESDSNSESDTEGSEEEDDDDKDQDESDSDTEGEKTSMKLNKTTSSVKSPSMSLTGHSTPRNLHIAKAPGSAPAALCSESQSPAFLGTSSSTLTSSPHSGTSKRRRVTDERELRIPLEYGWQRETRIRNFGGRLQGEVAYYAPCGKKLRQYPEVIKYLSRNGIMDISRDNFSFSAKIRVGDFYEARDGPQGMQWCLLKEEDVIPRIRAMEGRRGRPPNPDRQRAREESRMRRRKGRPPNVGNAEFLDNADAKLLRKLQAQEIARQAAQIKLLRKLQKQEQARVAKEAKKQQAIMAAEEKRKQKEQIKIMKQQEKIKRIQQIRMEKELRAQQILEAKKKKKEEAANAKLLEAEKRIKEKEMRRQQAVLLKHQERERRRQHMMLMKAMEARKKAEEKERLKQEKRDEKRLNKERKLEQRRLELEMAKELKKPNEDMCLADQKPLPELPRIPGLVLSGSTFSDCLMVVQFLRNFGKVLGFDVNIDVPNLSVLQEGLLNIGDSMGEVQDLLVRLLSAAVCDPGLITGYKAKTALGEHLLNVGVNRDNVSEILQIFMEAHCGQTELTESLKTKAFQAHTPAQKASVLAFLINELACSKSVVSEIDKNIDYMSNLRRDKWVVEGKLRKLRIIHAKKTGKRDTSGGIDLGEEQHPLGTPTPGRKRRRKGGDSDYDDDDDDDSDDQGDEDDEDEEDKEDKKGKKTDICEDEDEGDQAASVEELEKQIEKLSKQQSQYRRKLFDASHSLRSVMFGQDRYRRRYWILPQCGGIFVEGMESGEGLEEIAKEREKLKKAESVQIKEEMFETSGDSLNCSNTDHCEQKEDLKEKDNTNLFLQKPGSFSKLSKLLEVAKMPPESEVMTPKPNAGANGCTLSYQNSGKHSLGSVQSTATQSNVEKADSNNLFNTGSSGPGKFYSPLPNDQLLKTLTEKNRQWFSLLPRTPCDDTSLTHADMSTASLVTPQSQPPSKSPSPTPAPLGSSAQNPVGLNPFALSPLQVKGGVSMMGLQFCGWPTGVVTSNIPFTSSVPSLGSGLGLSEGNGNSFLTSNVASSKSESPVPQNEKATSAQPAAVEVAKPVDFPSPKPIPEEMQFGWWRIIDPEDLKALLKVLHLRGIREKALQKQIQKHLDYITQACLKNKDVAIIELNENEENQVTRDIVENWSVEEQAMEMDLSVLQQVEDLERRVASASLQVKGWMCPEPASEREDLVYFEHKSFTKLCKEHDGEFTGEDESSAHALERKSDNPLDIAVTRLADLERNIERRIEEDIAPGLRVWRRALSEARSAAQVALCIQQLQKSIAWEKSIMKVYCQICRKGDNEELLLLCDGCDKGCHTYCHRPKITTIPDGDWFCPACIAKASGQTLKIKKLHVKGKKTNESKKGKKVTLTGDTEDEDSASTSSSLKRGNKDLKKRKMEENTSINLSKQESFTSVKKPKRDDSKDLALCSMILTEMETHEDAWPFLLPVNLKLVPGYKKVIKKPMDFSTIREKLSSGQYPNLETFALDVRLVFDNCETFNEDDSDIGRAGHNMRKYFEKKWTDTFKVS
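Inhibition is scored as reduced AlphaScreen emission. The BAZ2B/b-H3(5-23)K14Ac complex (50 nM each) in PBS pH 7.4, 0.01% Tween-20 meets compound (up to 110 uM) for 30 min at RT before bead addition.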
Active calls of the source: *; ! = not confirmed by another sample; [ ] = another dose, or the depositor's remark. Calls follow the shape of the dose curve; as a rule, active = well fitted curve in the direction sought with a large enough effect; inconclusive = small, poorly fitted or top-dose-only effect, or another doubt; inactive = no such curve, though single readings can be large; an effect the other way counts as inactive or inconclusive. Potency is read from the fitted curve at half-maximal effect.

How did C/C=C/Cn1c(N(C)Cc2ccccc2)nc2c1c(=O)[nH]c(=O)n2C do in these assays?
L3MBTL1 inh: inconclusive; JMJD2A Tudor: -18%; Sfp PPTase inh: -5%; G9a block: 50µM*; HP1b chromo inh: 20%; BAZ2B block: -28%

How did CCN1CCN(c2ccc(S(=O)(=O)N3CCOCC3)cc2NC(=O)/C=C/c2cccc(OC)c2OC)CC1 do in these assays?
L3MBTL1 inh: -4%; JMJD2A Tudor: -12%; G9a block: 28µM*; HP1b chromo inh: 9%; BAZ2B block: -12%

What do the screens show for `CCOC(=O)c1c(-c2ccco2)csc1N`?
L3MBTL1 inh: -1%; JMJD2A Tudor: inconclusive; Sfp PPTase inh: 32µM*; G9a block: 18µM*; HP1b chromo inh: inconclusive; BAZ2B block: -13%

How did O=C(N/N=C/c1c(O)ccc2ccccc12)c1ccc[n+](CCO)c1 do in these assays?
L3MBTL1 inh: 35µM*; JMJD2A Tudor: 28µM*; Sfp PPTase inh: 9%; G9a block: inconclusive; HP1b chromo inh: 27%; BAZ2B block: 13µM*

How did O=C(COc1ccccc1)Nc1cc(Cl)ccc1Cl do in these assays?
L3MBTL1 inh: 36%; JMJD2A Tudor: 1%; Sfp PPTase inh: 17%; HP1b chromo inh: 26%; BAZ2B block: 20%

Results for COc1ccc(CNC(=O)CCc2c(C)nn(-c3ccc(N4CCCCC4)nn3)c2C)cc1 ?
JMJD2A Tudor: -18%; G9a block: 0%[59 µM]; HP1b chromo inh: 15%; BAZ2B block: -38%

Results for Cc1ccc(S(=O)(=O)N(Cc2n[nH]c(=S)n2-c2ccccc2)c2cccc(Cl)c2)cc1 ?
L3MBTL1 inh: 13%; JMJD2A Tudor: -13%; Sfp PPTase inh: -3%; HP1b chromo inh: 21%; BAZ2B block: inconclusive

What do the screens show for `Cc1cccc(NC(=S)N2CCCCC2c2cccnc2)c1C` (stereo not drawn)?
L3MBTL1 inh: -3%; JMJD2A Tudor: -6%; Sfp PPTase inh: -1%; G9a block: -25%; HP1b chromo inh: -6%; BAZ2B block: -4%

How did CC(=O)OCC(NC(=O)C1CCCN1C(=O)OC(C)(C)C)C1OC(n2ccc(=O)[nH]c2=O)C(OC(C)=O)C1OC(C)=O (stereo not drawn) do in these assays?
JMJD2A Tudor: -9%; Sfp PPTase inh: 1%; HP1b chromo inh: 6%

Results for CCn1c(CCNC(=O)c2ccc(C)cc2)n[nH]c1=S ?
L3MBTL1 inh: 4%; JMJD2A Tudor: 6.3µM*; Sfp PPTase inh: -11%; G9a block: inconclusive; HP1b chromo inh: -38%; BAZ2B block: 9%

How did O=C(OCCN1CCCCC1)c1ccccc1F do in these assays?
JMJD2A Tudor: -33%; Sfp PPTase inh: -2%; G9a block: 2%[12.7 µM]; HP1b chromo inh: 27%; BAZ2B block: -2%

Results for CCOC(=O)C1CCCN(S(=O)(=O)c2ccc3[nH]c(=O)ccc3c2)C1 (stereo not drawn) ?
JMJD2A Tudor: -2%; G9a block: 13%[59 µM]; HP1b chromo inh: 29%[57 µM]; BAZ2B block: 1%

What do the screens show for `CCc1nn(CC(=O)N(C)Cc2ccccc2)c(=O)c2cc3sccc3n12`?
JMJD2A Tudor: -18%; G9a block: 4%[59 µM]; HP1b chromo inh: 13%; BAZ2B block: 0%

How did c1cc(CNc2ccc3c(c2)OCO3)ccn1 do in these assays?
L3MBTL1 inh: -14%; JMJD2A Tudor: inconclusive; Sfp PPTase inh: inconclusive; G9a block: 35µM*; HP1b chromo inh: -54%; BAZ2B block: inconclusive

What do the screens show for `O=C(Oc1ccc(C(=S)N2CCOCC2)cc1Cl)c1ccccc1F`?
L3MBTL1 inh: -9%[2.29 µM]; JMJD2A Tudor: -35%; Sfp PPTase inh: 56µM*; G9a block: -9%[0.501 µM]; HP1b chromo inh: -14%; BAZ2B block: -31%

Results for Cc1ccc(Cn2c(CCNc3nc(-c4ccc(C)cc4)cs3)nc3cc(C(=O)NCCCO)ccc32)cc1 ?
JMJD2A Tudor: inconclusive; HP1b chromo inh: 30%

Results for Cc1ccccc1OCC(=O)N/N=C/c1ccncc1 ?
L3MBTL1 inh: 29%; JMJD2A Tudor: -13%; Sfp PPTase inh: 5%; G9a block: inconclusive; HP1b chromo inh: 28%; BAZ2B block: -2%

Results for O=C(C1COc2ccccc2O1)N1CCc2ccccc21 (stereo not drawn) ?
L3MBTL1 inh: inconclusive; JMJD2A Tudor: 79µM*; Sfp PPTase inh: -7%; G9a block: 50µM*; HP1b chromo inh: inconclusive; BAZ2B block: 45µM*

Results for O=C(CCCCCBr)N1CCC(CC2CC(c3cccc(Br)c3)=NO2)(C(=O)NCC2CCCCC2)CC1 (stereo not drawn) ?
L3MBTL1 inh: -4%; JMJD2A Tudor: inconclusive; Sfp PPTase inh: -10%; G9a block: 50µM*; HP1b chromo inh: 13%; BAZ2B block: -25%[57.1 µM]

How did COCCN(C(=O)CSc1nnc(C)n1Cc1ccccc1)c1c(N)n(CC(C)C)c(=O)[nH]c1=O do in these assays?
L3MBTL1 inh: -3%; JMJD2A Tudor: 79µM*; Sfp PPTase inh: 21%; G9a block: 3%; HP1b chromo inh: -3%; BAZ2B block: -15%

What do the screens show for `CCC1CN(C(=O)N2CCC(C(=O)N3CCN(c4ccccc4F)CC3)CC2)c2ccccc2O1` (stereo not drawn)?
JMJD2A Tudor: -6%; G9a block: -27%[59 µM]; HP1b chromo inh: 27%; BAZ2B block: inconclusive

How did CCOC(=O)N1CCN(c2c(NCCCN(CC)c3cccc(C)c3)c(=O)c2=O)CC1 do in these assays?
JMJD2A Tudor: -24%; Sfp PPTase inh: -2%; G9a block: 14µM*; HP1b chromo inh: -17%; BAZ2B block: 1%

How did CCOc1ccccc1CNC(=O)C1CCN(S(=O)(=O)c2c(C)noc2/C=C/c2ccc(C)cc2)CC1 do in these assays?
JMJD2A Tudor: -22%; G9a block: 13%[59 µM]; HP1b chromo inh: 23%[57 µM]; BAZ2B block: -6%

Results for Cc1sc2ncnc(N3CCC(C(=O)Nc4ccc(Cl)cc4Cl)CC3)c2c1C ?
L3MBTL1 inh: 37%; JMJD2A Tudor: -10%; G9a block: 56µM*; HP1b chromo inh: 19%; BAZ2B block: -2%

Results for COCCn1c(C)cc(C(=O)CSc2nc3nc(C)cc(C)n3n2)c1C ?
L3MBTL1 inh: -1%; JMJD2A Tudor: -24%; Sfp PPTase inh: -5%; G9a block: inconclusive; HP1b chromo inh: 1%; BAZ2B block: -10%

What do the screens show for `O=C1CCc2cc(S(=O)(=O)NCc3ccccc3)ccc2N1`?
JMJD2A Tudor: -11%

What do the screens show for `C[C@H]1c2cccc(O)c2C(O)=C2C(=O)[C@]3(O)C(O)=C(C(N)=O)C(=O)[C@@H](N(C)C)[C@@H]3[C@@H](O)[C@@H]21`?
JMJD2A Tudor: 13µM*; Sfp PPTase inh: -3%; G9a block: 2.7µM*!; HP1b chromo inh: 19%; BAZ2B block: 8.9µM*

What do the screens show for `CCCC1=NN2C(=N)/C(=C\c3ccc(SCc4ccco4)o3)C(=O)N=C2S1`?
JMJD2A Tudor: 50µM*; Sfp PPTase inh: 56µM*; G9a block: 8.9µM*; HP1b chromo inh: inconclusive; BAZ2B block: 45µM*
